# About 79,000 compounds went through this panel and 15% of them were active in at least one assay; those are over-represented in the sample as a whole. A number with no mark means an inactive call. The source made the active and inactive calls. Cut-off read from the data, not from the text of the source: active = growth inhibition above about 70%; inactive = the rest.
# Columns and labels:
# [1] = NCI Yeast Anticancer Drug Screen. Data for the rad52 strain (AID 147);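 note: 0% = growth of vehicle-treated control cultures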; settings: S. cerevisiae rad52 mutant growth inhibition, hits give high values
# Outline: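 Here a repair-compromised yeast strain receives each compound; its growth is then quantified and normalised to vehicle-only controls.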
# [2] = NCI Yeast Anticancer Drug Screen. Data for the wt1 strain (AID 149);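 note: 0% = growth of vehicle-treated wt1 cultures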; settings: S. cerevisiae wt1 strain (SPY 50644) growth inhibition, hits give high values
# Outline: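 Growth inhibition read against vehicle controls after compound exposure of the wt1 yeast strain.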
# [3] = NCI Yeast Anticancer Drug Screen. Data for the rad50EPP+ strain (AID 151);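 note: 0% = growth of vehicle-treated control cultures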; settings: S. cerevisiae rad50 mutant strain, hits give high values
# Outline: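 Read-out is yeast growth inhibition relative to vehicle; cells used were the rad50EPP+ strain.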
# [4] = NCI Yeast Anticancer Drug Screen. Data for the mgt1 strain (AID 153); settings: S. cerevisiae mgt1 mutant growth inhibition, hits give high values
# Outline: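 Measured: inhibition of mgt1 yeast growth by compound, normalized to vehicle-treated cultures.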
# [5] = NCI Yeast Anticancer Drug Screen. Data for the rad50 strain (AID 155);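 note: 0% = growth of vehicle-only cultures of the same strain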; settings: S. cerevisiae rad50 strain growth inhibition, hits give high values
# Outline: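 Readout: growth inhibition relative to vehicle-treated cultures. Compound exposure was carried out in a genetically defined yeast strain deficient in DNA damage repair.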
# [6] = NCI Yeast Anticancer Drug Screen. Data for the mec2-1 strain (AID 157); settings: S. cerevisiae mec2-1 strain, hits give high values
# Outline: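 Using mec2-1 yeast: add compound, measure growth, express inhibition versus vehicle-treated cultures.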
# [7] = NCI Yeast Anticancer Drug Screen. Data for the sgs1 mgt1 strain (AID 161);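 note: 0% = growth of cultures given vehicle only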; settings: S. cerevisiae sgs1 mgt1 strain, hits give high values
# Outline: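 Growth of a repair-deficient yeast mutant was monitored after compound treatment and expressed as inhibition relative to vehicle-treated cultures.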
# [8] = NCI Yeast Anticancer Drug Screen. Data for the CLN2oe strain (AID 163);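 note: 0% = growth of vehicle-only control cultures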; settings: S. cerevisiae CLN2oe strain, hits give high values
# Outline: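 Whole-cell yeast growth assay. A strain engineered for altered cell-cycle control received compound, and inhibition relative to vehicle-treated cultures was recorded.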
# [9] = NCI Yeast Anticancer Drug Screen. Data for the cln2 rad14 strain (AID 165);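 note: 0% = growth equal to vehicle treated cultures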; settings: S. cerevisiae cln2 rad14 strain, hits give high values
# Outline: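 Yeast strain cln2 rad14, bearing defects in cell cycle control and DNA repair, serves as the test system; values reflect growth inhibition compared with vehicle.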
# [10] = NCI Yeast Anticancer Drug Screen. Data for the bub3 strain (AID 167); settings: S. cerevisiae bub3 mutant strain, hits give high values
# Outline: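 Readout: yeast growth inhibition, expressed relative to vehicle-only wells. The test organism is a mutant strain from a panel with lesions in DNA repair or checkpoint genes.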
# [11] = NCI Yeast Anticancer Drug Screen. Data for the wt2 strain (AID 169);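 note: 0% = growth of vehicle-treated yeast cultures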; settings: S. cerevisiae wt2 strain growth inhibition, hits give high values
# Outline: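 Treated yeast vs. vehicle-treated yeast: growth inhibition determined.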
# [12] = NCI Yeast Anticancer Drug Screen. Data for the mlh1 strain (AID 171);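 note: 0% = growth of vehicle-treated control cultures of the same strain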; settings: S. cerevisiae mlh1 strain growth inhibition, hits give high values
# Outline: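 A yeast strain with a defined genetic lesion serves as the test organism. Cultures receive compound or vehicle, and growth is measured.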
# [13] = NCI Yeast Anticancer Drug Screen. Data for the sgs1 strain (AID 173);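 note: 0% = growth of vehicle-only control cultures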; settings: S. cerevisiae sgs1 mutant, hits give high values
# Outline: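 A genetically defined yeast mutant is incubated with the test compound, and its growth is compared to that of the same strain given vehicle.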
# [14] = NCI Yeast Anticancer Drug Screen. Data for the mlh1 rad18 strain (AID 175); settings: S. cerevisiae mlh1 rad18 strain growth inhibition, hits give high values
# Outline: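 Steps: expose repair-defective yeast to compound; measure growth; express inhibition against vehicle-treated controls.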
# [15] = NCI Yeast Anticancer Drug Screen. Data for the rad18 strain (AID 177); settings: S. cerevisiae rad18 mutant growth inhibition, hits give high values
# Outline: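 Measured value is growth inhibition of a yeast strain bearing a DNA repair alteration, referenced to vehicle-treated cells.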
# [16] = at 5.0 µM (retest, dose inferred, filed as 0.5)
# [17] = at 50.0 µM (retest, dose inferred, filed as 5.0)
smiles,measurement,setting,value
COC(=O)C1=C(C(=O)OC)SC2(S1)C(C(=O)OC)=C(C(=O)OC)Sc1c2ssc1=O,growth inhibition,[1]; at 1.2 µM,55%
same,growth inhibition,[1]; at 3.7 µM,72% (active)
same,growth inhibition,[1]; at 11.0 µM,93% (active)
same,growth inhibition,[1]; at 33.0 µM,98% (active)
same,growth inhibition,[1]; at 100.0 µM,89% (active)
same,growth inhibition,[2]; at 1.2 µM,27%
same,growth inhibition,[2]; at 3.7 µM,26%
same,growth inhibition,[2]; at 11.0 µM,66%
same,growth inhibition,[2]; at 33.0 µM,99% (active)
same,growth inhibition,[2]; at 100.0 µM,94% (active)
same,growth inhibition,[3]; at 1.2 µM,9%
same,growth inhibition,[3]; at 3.7 µM,8%
same,growth inhibition,[3]; at 11.0 µM,30%
same,growth inhibition,[3]; at 33.0 µM,56%
same,growth inhibition,[3]; at 100.0 µM,54%
same,growth inhibition,[4]; at 1.2 µM,44%
same,growth inhibition,[4]; at 3.7 µM,51%
same,growth inhibition,[4]; at 11.0 µM,88% (active)
same,growth inhibition,[4]; at 33.0 µM,99% (active)
same,growth inhibition,[4]; at 100.0 µM,92% (active)
same,growth inhibition,[5]; at 1.2 µM,46%
same,growth inhibition,[5]; at 3.7 µM,73% (active)
same,growth inhibition,[5]; [16],13%
same,growth inhibition,[5]; at 11.0 µM,93% (active)
same,growth inhibition,[5]; at 33.0 µM,98% (active)
same,growth inhibition,[5]; [17],95% (active)
same,growth inhibition,[5]; at 50.0 µM,82.2% (active)
same,growth inhibition,[5]; at 100.0 µM,91% (active)
same,growth inhibition,[6]; at 1.2 µM,16%
same,growth inhibition,[6]; at 3.7 µM,17%
same,growth inhibition,[6]; [16],17%
same,growth inhibition,[6]; at 11.0 µM,85% (active)
same,growth inhibition,[6]; at 33.0 µM,98% (active)
same,growth inhibition,[6]; [17],95% (active)
same,growth inhibition,[6]; at 50.0 µM,86.2% (active)
same,growth inhibition,[6]; at 100.0 µM,88% (active)
same,growth inhibition,[7]; [16],26%
same,growth inhibition,[7]; [17],95% (active)
same,growth inhibition,[7]; at 50.0 µM,84.1% (active)
same,growth inhibition,[8]; at 1.2 µM,14%
same,growth inhibition,[8]; at 3.7 µM,26%
same,growth inhibition,[8]; at 11.0 µM,91% (active)
same,growth inhibition,[8]; at 33.0 µM,98% (active)
same,growth inhibition,[8]; at 100.0 µM,91% (active)
same,growth inhibition,[9]; [16],70% (active)
same,growth inhibition,[9]; [17],95% (active)
same,growth inhibition,[9]; at 50.0 µM,86.2% (active)
same,growth inhibition,[10]; at 1.2 µM,23%
same,growth inhibition,[10]; at 3.7 µM,32%
same,growth inhibition,[10]; [16],55%
same,growth inhibition,[10]; at 11.0 µM,88% (active)
same,growth inhibition,[10]; at 33.0 µM,98% (active)
same,growth inhibition,[10]; [17],94% (active)
same,growth inhibition,[10]; at 50.0 µM,78.8% (active)
same,growth inhibition,[10]; at 100.0 µM,91% (active)
same,growth inhibition,[11]; at 1.2 µM,21%
same,growth inhibition,[11]; at 3.7 µM,54%
same,growth inhibition,[11]; at 11.0 µM,99% (active)
same,growth inhibition,[11]; at 33.0 µM,96% (active)
same,growth inhibition,[11]; at 100.0 µM,89% (active)
same,growth inhibition,[12]; at 1.2 µM,44%
same,growth inhibition,[12]; at 3.7 µM,51%
same,growth inhibition,[12]; at 11.0 µM,88% (active)
same,growth inhibition,[12]; at 33.0 µM,99% (active)
same,growth inhibition,[12]; at 100.0 µM,92% (active)
same,growth inhibition,[13]; at 1.2 µM,43%
same,growth inhibition,[13]; at 3.7 µM,58%
same,growth inhibition,[13]; at 11.0 µM,87% (active)
same,growth inhibition,[13]; at 33.0 µM,99% (active)
same,growth inhibition,[13]; at 100.0 µM,93% (active)
same,growth inhibition,[14]; [16],26%
same,growth inhibition,[14]; [17],96% (active)
same,growth inhibition,[14]; at 50.0 µM,86.8% (active)
same,growth inhibition,[15]; at 1.2 µM,30%
same,growth inhibition,[15]; at 3.7 µM,55%
same,growth inhibition,[15]; at 11.0 µM,91% (active)
same,growth inhibition,[15]; at 33.0 µM,95% (active)
same,growth inhibition,[15]; at 100.0 µM,90% (active)
